HPGD inh: qHTS Assay for Inhibitors of HPGD (15-Hydroxyprostaglandin Dehydrogenase) | purified HPGD, NADH fluorescence kinetic, PGE2 substrate | 15-hydroxyprostaglandin dehydrogenase [NAD(+)] (Homo sapiens), P15428 | actives 4.3% (n = 150,000) | AID 894, 2007 | Potency, µM, most hits filed as inhibitors; active = well fitted inhibition curve with a large enough effect, not every such curve was filed as active; inconclusive = small, poorly fitted or top-dose-only effect, or another doubt; inactive = no such curve, though single readings can be large or run the other way
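20 nM HPGD preincubated 15 min at room temperature with compound in 50 mM Tris-HCl pH 8, 0.01% Tween 20. Started with 1 mM NAD+ and 30 uM prostaglandin E2; NADH fluorescence (360/450 nm) read 5 times over 30-s intervals, last minus first.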
KinaseGlo FLuc: Counterscreen for Luciferase (Kinase-Glo TM) Inhibition; Potency, µM (titrated, usually from 38.3 µM), usual class: inhibitors; actives 0.28% (n = 200,000); AID 1379, 2008; Kinase-Glo luciferase, ATP luminescence, 8 min; also: nearly all actives have a fitted effect of over 60% in size
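Substrate mix (final 50 mM imidazole pH 7.2, 50 mM KCl, 7 mM MgCl2, 10 uM ATP, 0.01% Tween 20, 0.05% BSA) plus pin-tool compound, then Kinase-Glo detection mix; 8 min ambient, luminescence read.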
ALDH1A1 inh: qHTS Assay for Inhibitors of Aldehyde Dehydrogenase 1 (ALDH1A1); actives 7.3% (n = 220,000); Purified ALDH1A1, NADH fluorescence, propionaldehyde substrate; Potency, µM (doses to about 75.3 µM), most hits filed as inhibitors; AID 1030, 2008; Aldehyde dehydrogenase 1A1 (Homo sapiens), P00352; active = well fitted inhibition curve with a large enough effect, not every such curve was filed as active; inconclusive = small, poorly fitted or top-dose-only effect, or another doubt; inactive = no such curve, though single readings can be large or run the other way
Target sequence (P00352 whole entry, looked up): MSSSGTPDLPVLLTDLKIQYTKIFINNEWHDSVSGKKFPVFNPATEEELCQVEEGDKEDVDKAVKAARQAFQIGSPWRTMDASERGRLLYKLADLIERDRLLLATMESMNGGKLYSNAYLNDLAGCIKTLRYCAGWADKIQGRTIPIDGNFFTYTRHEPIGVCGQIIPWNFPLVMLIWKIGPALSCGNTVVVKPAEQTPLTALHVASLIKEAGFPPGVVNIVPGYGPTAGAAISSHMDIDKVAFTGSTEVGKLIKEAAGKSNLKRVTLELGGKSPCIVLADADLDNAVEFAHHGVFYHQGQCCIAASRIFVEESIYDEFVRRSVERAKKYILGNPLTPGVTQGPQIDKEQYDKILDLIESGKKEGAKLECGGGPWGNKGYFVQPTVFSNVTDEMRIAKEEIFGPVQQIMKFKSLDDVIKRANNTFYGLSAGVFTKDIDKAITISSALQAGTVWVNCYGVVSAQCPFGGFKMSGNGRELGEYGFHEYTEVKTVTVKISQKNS
Lamin A splicing: qHTS Assay for Modulators of Lamin A Splicing. Potency, µM (titrated, usually from 46.1 µM), actives largely listed as inhibitors. actives 0.01% (n = 200,000). HeLa LMNA splicing GFP/RFP minigene ratio, 48 h. AID 1487, 2009; active = well fitted inhibition curve with a large enough effect in the signal ratio, with a control signal flat, not every such curve was filed as active; inconclusive = small, poorly fitted or top-dose-only effect, or effect the other way, or a change in a side signal; the % refers to the signal ratio
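S3 HeLa stable clones carrying a lamin A-EGFP splicing minigene plus DsRed2 were seeded at 600 cells/well in Opti-MEM with 2% FBS, pin-dosed and incubated 48 h at 37°C. Acumen cytometry (488 nm) gave the GFP/RFP total-intensity ratio.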
HttQ103 aggreg: qHTS Multiplex Assay to Identify Dual Action Probes in a Cell Model of Huntington: Aggregate Formation (GFP); AID 1688, 2009; Potency, µM (series often up to 46.1 µM), hits mostly inhibitors; PC12 HttQ103-GFP aggregates, Acumen cytometry, 40 h; actives 1.1% (n = 220,000); also: nearly all actives have a fitted effect of over 60% in size
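Ecdysone-promoter PC12 model expressing HTT exon 1 Q103 fused to GFP, induced by tebufenozide at 100 nM final. Compounds titrated; aggregates sized 1–25 µm scored on a 488 nm laser cytometer.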
HTT ATP protect: qHTS Multiplex Assay to Identify Dual Action Probes in a Cell Model of Huntington: Cytoprotection (ATP). PC12 HTT-Q103 induced, cytoprotection, ATP luminescence, 40 h. Potency, µM (titrated, usually from 56.4 µM), most hits filed as activators. actives 0.14% (n = 230,000); also: nearly all actives have a fitted effect of over 45% in size
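Cells were plated at 1500 per well in phenol red-free DMEM with 5% equine and 5% calf serum. Tebufenozide (100 nM final) and compounds were added, then ATPlite reagent, and luminescence was read.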
A number is an active result; – = inactive; ? = inconclusive; · = no result given; [ ] = remark or other dose. Shown are actives, neighbours in structure and some others; about 9% of the full set was active somewhere. Unless noted, calls follow the shape of the dose curve; as a rule, active = well fitted curve in the direction sought with a large enough effect; inconclusive = small, poorly fitted or top-dose-only effect, or another doubt; inactive = no such curve, though single readings can be large; an effect the other way counts as inactive or inconclusive.

SMILES	HPGD inh	KinaseGlo FLuc	ALDH1A1 inh	Lamin A splicing	HttQ103 aggreg	HTT ATP protect
COc1ccccc1N1CCN(c2nc(-c3ccccc3)cc(C(F)(F)F)n2)CC1	–	–	–	–	–	–
Cc1ccsc1-c1nc(CSCC(=O)N2CCN(c3ccccc3)CC2)c(C)o1	?	–	?	–	13µM	–
CC(C)c1nnc(NC(=O)COc2ccccc2[N+](=O)[O-])s1	·	·	?	·	–[9.22 µM]	–[10 µM]
CCc1nnc(NC(=O)C2CCN(c3cnccn3)CC2)s1	–	–	?	–	–	–[10 µM]
CN(C)S(=O)(=O)Nc1ccccc1C(N)=O	?	–	?	–	3.55µM	–
O=C1CN=C(Nc2ccccc2Cl)N1c1ccccc1	–	–	?	–	2.8µM	–[10 µM]

From PubChem BioAssay
